A selection: hits, their analogues and other compounds. The true share with any hit is near 7.1%.
Lassa entry – blocks Lassa virus binding or cell entry | Potency, µM (doses to about 49.2 µM), for inactives: at the top dose activity change, negative = inhibition, usual class: inhibitors | 18,000 compounds, 4.1% hits | AID 720533 | Lassa virus pseudotyped entry inhibition, cell-based qHTS
MARV entry inh – blocks Marburg virus binding or cell entry; Marburg virus pseudotype entry/binding inhibition, cell-based; Potency, µM (top dose mostly 49.2 µM), for the others: top-dose activity change, negative = inhibition, usual class: inhibitors; 18,000 compounds, 6.5% hits
The depositor's hits bear a star; ! = repeats disagree; [ ] = another dose, or the depositor's remark. The call rests on the fitted dose curve; tested in HEK293 cells. On the % scale 0 is the no-effect control and ±100 the full control effect; potency means the concentration at half of the fitted maximal effect.

For CC(=O)OC[C@H]1O[C@H](C#Cc2ccc(C(C)(C)C)cc2)C=C[C@H]1OC(C)=O the results were Lassa entry -26%[8.59 µM] and MARV entry inh inconclusive.
For CC(C)=CCCC(C)=CCN1C(=O)[C@@]2(CC(C)=CC[C@@H](C)O2)c2c(Br)cccc21 the results were Lassa entry -19%[8.59 µM] and MARV entry inh 0%[8.59 µM].
For C[C@@H]1CN(Cc2ccc3c(c2)CN(Cc2nc(-c4ccccc4)cs2)CCO3)C[C@H](C)O1 the results were Lassa entry -6% and MARV entry inh -16%.
`COC(=O)[C@H]1[C@H]2C[C@@H]3c4[nH]c5ccccc5c4CCN3C[C@H]2C[C@@H](OC(=O)c2cc(OC)c(OC)c(OC)c2)[C@@H]1OC` gave Lassa entry 3.5µM* and MARV entry inh inconclusive.
`COc1cccc([C@@H]2[C@@H](C)CC[C@@H]3C(=O)NC[C@H](O)CN32)c1` gave Lassa entry -5%[8.59 µM] and MARV entry inh -11%[8.59 µM].
For Cc1c(C(=O)NCCN2CCC(c3ccccc3)CC2)cnn1-c1nccc(-c2cccs2)n1 the results were Lassa entry -26% and MARV entry inh 13µM*.
For O=C1CCCC2=C1[C@H]1O[C@](CCCCN3C(=O)c4ccccc4C3=O)(Cc3ccccc31)O2 the results were Lassa entry -8%[8.59 µM] and MARV entry inh -2%[8.59 µM].
COC(=O)CC=C[C@@H](C)[C@@H](C=NOCC[C@@H]1C=C[C@H](OC(C)=O)[C@@H](COC(C)=O)O1)NS(=O)(=O)c1ccc(C)cc1 was read as Lassa entry -19%[8.59 µM] and MARV entry inh 53%[8.59 µM].
Screening CCCCCC(=O)N1C[C@@H](n2cc(-c3ccc(F)cc3)nn2)[C@H](O)C[C@H]1c1ccc(OC)cc1 returned MARV entry inh -35%.
`O=C(c1cccs1)N1C[C@H](O)[C@H](n2cc(C3CC3)nn2)C[C@@H]1c1ccccc1` gave Lassa entry -17% and MARV entry inh -7%.
Screening COCCN1C(=O)NC(c2cccc(C(F)(F)F)c2)C(C(=O)OC)=C1C (centres undefined) returned Lassa entry 27%[8.59 µM] and MARV entry inh 24%[8.59 µM].
Screening COC(=O)c1cc(C(=O)OC)n2c(C)cc3ccccc3c12 returned Lassa entry -11%[8.59 µM] and MARV entry inh 13%[8.59 µM].
For COC(=O)C1=C(C)N(Cc2ccccc2)C(=NCc2cc(OC)c(OC)c(OC)c2)NC1CCc1ccccc1 (centres undefined) the results were Lassa entry -19%[8.59 µM] and MARV entry inh inconclusive.
`COC(=O)CC1=CO[C@@H](O)[C@@H]2C(CO)=CC[C@@H]12` gave Lassa entry -11%[8.59 µM] and MARV entry inh 16%[8.59 µM].
`O=C(Oc1ccccc1)[C@H]1O[C@H]1c1ccccc1` gave MARV entry inh 34%[8.59 µM].
C=CCc1ccc(O)c(-c2cc(CC=C)ccc2O)c1 was read as Lassa entry -14% and MARV entry inh 9%.
For CC(=O)OC[C@H]1O[C@@H](n2ncc(=O)[nH]c2=O)[C@H](OC(C)=O)[C@@H]1OC(C)=O the results were Lassa entry 1.6µM* and MARV entry inh 2µM*.
For C[C@@H](CN1c2ccccc2Sc2ccccc21)N(C)C the results were Lassa entry -14%[17.8 µM] and MARV entry inh 10µM*.
C=C[C@@H]1C[C@H](C=C)OP(=O)(OCC(=C)C)O1 (some centres undefined) was read as Lassa entry 33% and MARV entry inh 50%.
Screening C[C@H](NCc1ccccc1)c1ccccc1 returned Lassa entry 1% and MARV entry inh -1%.
Screening COc1cccc([C@@H]2Oc3ccc(Br)cc3C[C@@H]2OC(=O)N[S+](=O)([O-])c2ccc(C)cc2)c1 returned Lassa entry 3%[8.59 µM] and MARV entry inh -4%[8.59 µM].
`CCn1c(-c2nonc2N)nc2cncc(C(=O)N3CCNCC3)c21` gave Lassa entry -55% and MARV entry inh 5%.
O=C1C=C2C(=CCOC2O)O1 (centres undefined) was read as Lassa entry 3.2µM* and MARV entry inh 1.1µM*.
NC[C@@H](O)c1ccc(O)c(O)c1 was read as Lassa entry 8% and MARV entry inh inconclusive.
CC(C)c1ccc2c(N=Nc3ccc(S(N)(=O)=O)cc3)c(O)[nH]c2c1 was read as Lassa entry 23% and MARV entry inh inconclusive.
Screening COC(=O)C1(C(=O)OC)C/C=C\Cc2ccccc2[C@@H]1C[N+](=O)[O-] returned Lassa entry 0.25µM*! and MARV entry inh -4%.
`COc1ccc([C@]23Cc4c(ccc5ccccc45)[C@H](O2)C2=C(CCCC2=O)O3)cc1` gave Lassa entry 13%[8.59 µM] and MARV entry inh -21%[8.59 µM].
COc1cc(C(NC(=O)C(F)(F)F)c2cc3ccccc3o2)cc(OC)c1OC (centres undefined) was read as MARV entry inh 5%[8.59 µM].
For COc1ccc(/C=C/c2cc(OC)cc(=O)o2)cc1 the results were Lassa entry 8.9µM* and MARV entry inh 1.8µM*.
`CCCCCCCC/C=C\CCCCCCCC(=O)N[C@@H](CO)Cc1ccc(O)cc1` gave Lassa entry 28µM* and MARV entry inh inconclusive.
CNc1nc(-c2ccc(N(C)C)cc2)nc2ccccc12 was read as Lassa entry -7% and MARV entry inh 18µM*.
COC(=O)C1=C(C)N(Cc2ccccc2)C(=O)NC1CCc1ccccc1 (centres undefined) was read as Lassa entry 6%[8.59 µM] and MARV entry inh 23%[8.59 µM].
For CNCCC(Oc1ccc(C(F)(F)F)cc1)c1ccccc1 (centres undefined) the results were Lassa entry 18µM*! and MARV entry inh 7.1µM*.
`CC1=CC[C@@H](COc2ccccc2)O[C@@]2(C1)C(=O)N(Cc1ccc(Br)cc1)c1cccc(Br)c12` gave Lassa entry 10%[8.59 µM] and MARV entry inh 46%[8.59 µM].
CCCCC/C=C/C=C1/C(=O)C=C[C@@H]1C/C=C\CCCC(=O)O was read as Lassa entry 16µM*! and MARV entry inh inconclusive.
`Cn1cc(C2=C(c3cn(C4CCN(Cc5ccccn5)CC4)c4ccccc34)C(=O)NC2=O)c2ccccc21` gave Lassa entry inconclusive and MARV entry inh 7.1µM*.
For CC[C@H](O)C(C[C@H](C)N(C)C)(c1ccccc1)c1ccccc1 the results were Lassa entry inconclusive and MARV entry inh 18µM*.
COc1cccc([C@H]2Oc3ccc(OC)cc3C(=NO[C@@H](C)c3cc(-c4c(C)cc(C)cc4C)no3)[C@H]2O)c1 was read as Lassa entry 10%[8.59 µM] and MARV entry inh 5%[8.59 µM].
Nc1ncnc2nc[nH]c12 was read as Lassa entry 7% and MARV entry inh 17%.
`COC(=O)C1=C[C@@]2(c3ccc(F)cc3[C@@H](OC)[C@@H]2C)[C@@H]2C=C[C@H]1C2` gave Lassa entry -12%[8.59 µM] and MARV entry inh 2%[8.59 µM].
Screening COc1c2c(cc3c1OCO3)CCN(C)C2 returned Lassa entry -2%[17.8 µM] and MARV entry inh 17%[17.8 µM].
`COc1cc(C(=O)OC2C[C@H]3CC[C@@H](C2)N3C)ccc1O` (some centres undefined) gave Lassa entry 2%[17.8 µM] and MARV entry inh 5%[17.8 µM].
Screening CC#CC(=O)Nc1cc2c(Nc3ccc(F)c(Cl)c3)ncnc2cn1 returned Lassa entry -2% and MARV entry inh -16%.
For OCC1OC(n2cnc3c(=S)nc[nH]c32)C(O)C1O (centres undefined) the results were Lassa entry inconclusive and MARV entry inh 3.5µM*.

Screening data: PubChem BioAssay, National Center for Advancing Translational Sciences (NCATS)
